Tests used:
Assay in all cases: PBM binding z-score (relative to random genomic background probes); higher = stronger binding; sequences stand for … in GC…GCGATTGACAGCGTAGAATGAAGG
[1] = system: FXR:RXRa (NR concentration 270 nM, RXRa partner concentration 90 nM)
Summary of the method: (§1)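 Binding buffer was PBS pH 7.4 with 2% milk, 0.02% Triton X-100, 1 mM DTT, 0.2 mg/mL BSA and 0.4 mg/ml salmon testes DNA. In it, ligand-free nuclear receptor dimers were incubated 1 h on custom Agilent 4×180K protein-binding microarrays carrying double-stranded probes. Antibodies against each partner (one per run) detected binding, and z-scores were calculated against random background probes after regression normalization of scanned fluorescence.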

[2] = system: LXRa:RXRa (NR concentration 270 nM, RXRa partner concentration 90 nM)
Summary of the method: as §1

[3] = system: LXRa homodimer (NR concentration 270 nM)
Summary of the method: as §1

[4] = system: LXRb:RXRa (NR concentration 270 nM, RXRa partner concentration 90 nM)
Summary of the method: as §1

[5] = system: LXRb homodimer (NR concentration 270 nM)
Summary of the method: as §1

[6] = system: PPARa:RXRa (NR concentration 270 nM, RXRa partner concentration 90 nM)
Summary of the method: as §1

[7] = system: PPARg:RXRa (NR concentration 180 nM, RXRa partner concentration 90 nM)
Summary of the method: as §1

[8] = system: PPARg:RXRa 270nM:90nM, anti-RXR (NR concentration 270 nM, RXRa partner concentration 90 nM)
Summary of the method: as §1

[9] = system: PPARg:RXRa 30nM:10nM, anti-RXR (NR concentration 30 nM, RXRa partner concentration 10 nM)
Summary of the method: as §1

[10] = system: PPARg:RXRa 90nM:30nM, anti-RXR (NR concentration 90 nM, RXRa partner concentration 30 nM)
Summary of the method: as §1

Sequence	PBM binding z-score [1]	PBM binding z-score [2]	PBM binding z-score [3]	PBM binding z-score [4]	PBM binding z-score [5]	PBM binding z-score [6]	PBM binding z-score [7]	PBM binding z-score [8]	PBM binding z-score [9]	PBM binding z-score [10]
TTACCAAGGTGAAAGGTCGTTAATGCACGCCTTG	3.24	2.77	0.376	2.71	-0.461	5.24	8.59	7.35	6.74	7.85
AGAATGACGTTATTAAGATCAGGGAATTGCGGTC	-0.71	-0.589	-0.146	-0.6	-0.12	-0.251	0.405	0.0531	-0.0762	0.151
CCGACTGGGGCATATGGTTACCATAAGCCAGCCC	-0.611	-0.598	-0.857	-0.657	-1.1	0.208	1.47	1.94	0.491	1.32
CCAGATAGGTGAAAGGTAACTCAGTCTGGTACGC	0.688	0.694	0.0245	1.14	-0.143	4.2	7.95	7.54	7.57	7.93
CGTCCAAGGTCAGAGAGGTCAGAGAATGCCGAGT	6.45	5.34	3.4	4.53	0.508	5.1	3.75	4.28	1.33	3
TTACCAAGGTGAGCTGATGTCGTTGATCCAACTC	0.178	-0.111	-0.671	-0.252	-0.971	0.344	0.146	0.25	0.147	0.11
AGATGTAGGTTACATCCGGGTCATTCAGGCTATG	2.09	4.32	0.937	2.54	0.043	4.14	5.05	4.32	1.77	3.53
ATAATGAGGTTATACGTAGATCAGGGAAGAAAGT	2.27	2.55	0.45	1.89	0.893	3.42	2.56	2.38	0.895	1.89
TAGCCTAGGTCATGCGGGCCATTATAGTGTCGGC	4.23	3.27	0.473	1.96	-0.482	3.6	2.62	2.47	0.148	1.56
CCTCGGATGACAGAAGGTCAGAGCTGTCCGCTTT	1.3	1.79	0.493	1.37	0.0484	2.01	0.0217	0.56	-0.64	0.0995
AGTCAGAGTTCACTAGGTAACGTAAGATTCAGCT	4.41	4.52	2.25	2.64	0.624	4.54	5.57	5.35	2.12	4.4
TGAATGAGGTTATAGATCAGGGAACGTGGCGTCG	1.56	1.48	-0.163	0.762	0.262	2.84	2.57	3.62	2.18	3.73
TCTCGCAGGCCAGAGGGTCACTCAAGAGGTACGG	1.04	1.1	-0.517	1.02	-1.09	2.32	0.92	1.95	2.05	1.91
ACTTACGGGTGAACGAGGTTATAGCACGCGTATA	0.972	1.28	0.16	1.21	-0.375	2.36	1.73	1.35	0.333	0.745
CAAACTAGGTCACACAGGTCAAAGTCCGTGCGTA	5.67	5.43	4.2	4.82	0.995	5.71	9.3	7.72	5.14	7.46
TCTATTATTTGATTAGGGCAACCGAAACAGCGGA	0.94	0.738	1.29	1.08	1.33	1.34	0.291	2.43	4.02	3.25
CCTACTGGGCCAAGGTCATGGATCAGTCAAAGCA	3.04	3.08	0.47	3.01	-0.724	4.32	4.52	4.76	1.8	3.69
CCTACTGGGCCAAAAAGGTCATCGATGCCGATAA	3.69	4.2	2.69	4.33	0.178	4.93	4.32	4.61	2.07	4.04
GGAACGAGGGCAAAGCTGATAGCATCTGTCGACG	0.392	0.366	-0.605	-0.126	-0.711	1.68	1.5	1.78	0.251	1.17
TCTAGTTGGTCACGGAGGTCACACTCGACGGGTA	3	3.28	2.58	3.06	0.84	3.75	2.84	3.93	3.54	3.5
CCTTACGGGTCAAGGATATAGCACGGGTGGTACG	4.77	2.96	0.0404	2.45	-0.392	4.52	3.82	3.92	1.14	2.66
CCAGACAGGTGAGAAGGTAACTTAGCCTCGATTA	0.0387	0.133	-0.108	0.0826	-0.355	0.501	0.351	0.351	-0.0164	0.0696
TGAAGGAGGTTAAAGATCAGGGAACGTGGCGTCG	2.43	2.05	0.112	1.62	0.187	3.67	4.96	5.81	4.55	6.03
ACAGACAGGTGTGTGAAGGTAACTCAGCTGGACG	0.0191	-0.00303	-0.46	-0.618	-0.921	-0.347	0.522	-0.0357	-0.212	-0.375

Reference: the supplement of paper PMC6555819
